These results are taken from PubChem BioAssay.

Experiment [1] is described as follows: optical density shifts of acrAB sulA E. coli – strain DRC41, OD650, 48 h, E. coli filamentation inducer project, primary screen (AID 1152).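 Further: E. coli MC1000 strain DRC41 lacking acrAB efflux pump and sulA.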 To be noted: higher = more signal, called active from +8 up or from −8 down.
The nature of experiment [2]: probe aLefty1 binding on compound microarray – biochemical, small-molecule microarray, 635/667 nm fluorescence, primary screen (AID 1153).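 Further: score merges spot fluorescence with signal-to-noise ratio from the scanned slide images.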 Particulars: higher = more signal.
A short description of experiment [3]: plasmodial surface anion channel blockers, osmotic lysis – cell-based, P. falciparum Indochina, OD700, 1 h, primary screen (AID 1154). Particulars: P. falciparum Indochina infected RBC osmotic lysis, higher = more signal, called active from +8 up or from −8 down.
Experiment [4] can be described thus: plasmodial surface anion channel blockers, osmotic lysis – cell-based, P. falciparum Indochina, OD700, 2 h, primary screen (AID 1155).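 Further: lysis reports solute entry through the parasite surface anion channel PSAC.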 To be noted: P. falciparum Indochina infected erythrocytes, higher = more signal, called active from +8 up or from −8 down.
Experiment [5] can be described thus: changes in parasitized red cell lysis, either direction – P. falciparum Indochina, OD700, 3 h, PSAC antagonist project, primary screen (AID 1156). To be noted: P. falciparum-infected erythrocytes, osmotic lysis, higher = more signal, called active from +8 up or from −8 down.
Experiment [6] is described as follows: plasmodial surface anion channel blockers, osmotic lysis – cell-based, P. falciparum Indochina, OD700, 18 h, primary screen (AID 1157). To be noted: P. falciparum Indochina infected erythrocytes, osmotic lysis OD700, 18 h; higher = more signal, called active from +8 up or from −8 down.
The nature of experiment [7]: S6 kinase pathway phospho-S6 level changes – cell-based, A549, cytoblot, luminescence, serum-stimulated, primary screen (AID 1158).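 Further: serum-stimulated A549 lung adenocarcinoma cells; signal is phosphorylated S6 detected by cytoblot immunostaining with HRP secondary.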 Particulars: 5 h, higher = more signal.
The target in experiment [8] is NADPH oxidase 2 (Homo sapiens) (UniProt P04839). Nature of the experiment: compounds shifting NOX2 Amplex Red fluorescence – cell-based, HEK293-NOX2, PMA-stimulated, NOX inhibitor project, primary screen (AID 1159). Further: test concentration not given here. Particulars: 45 min, higher = more signal, called active from +8 up or from −8 down.
Sequence of NADPH oxidase 2 (Homo sapiens) (P04839 whole entry, looked up): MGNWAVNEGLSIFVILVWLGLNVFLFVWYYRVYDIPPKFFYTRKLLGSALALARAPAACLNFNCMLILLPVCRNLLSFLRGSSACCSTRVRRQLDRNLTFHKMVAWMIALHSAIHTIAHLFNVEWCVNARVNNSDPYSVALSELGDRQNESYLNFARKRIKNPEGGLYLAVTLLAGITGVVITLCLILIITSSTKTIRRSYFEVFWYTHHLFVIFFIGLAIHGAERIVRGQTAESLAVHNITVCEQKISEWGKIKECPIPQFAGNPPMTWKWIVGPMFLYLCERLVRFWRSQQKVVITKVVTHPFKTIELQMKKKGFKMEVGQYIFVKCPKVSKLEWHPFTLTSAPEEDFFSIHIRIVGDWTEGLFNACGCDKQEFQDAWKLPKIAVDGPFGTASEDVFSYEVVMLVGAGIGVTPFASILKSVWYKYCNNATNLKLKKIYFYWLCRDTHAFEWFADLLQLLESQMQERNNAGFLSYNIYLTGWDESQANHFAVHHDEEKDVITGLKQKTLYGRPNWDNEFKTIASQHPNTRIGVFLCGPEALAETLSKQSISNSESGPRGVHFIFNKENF
The target of experiment [9] is NADPH oxidase 4 (Homo sapiens) (UniProt Q9NPH5). The experiment in a line: compounds shifting NOX4 Amplex Red fluorescence – cell-based, HEK293-NOX4, tetracycline-induced, NOX inhibitor project, primary screen (AID 1160). To be noted: HEK293-NOX4, Amplex Red H2O2 fluorescence, 45 min; higher = more signal, called active from +8 up or from −8 down.
Sequence of NADPH oxidase 4 (Homo sapiens) (Q9NPH5 whole entry, looked up): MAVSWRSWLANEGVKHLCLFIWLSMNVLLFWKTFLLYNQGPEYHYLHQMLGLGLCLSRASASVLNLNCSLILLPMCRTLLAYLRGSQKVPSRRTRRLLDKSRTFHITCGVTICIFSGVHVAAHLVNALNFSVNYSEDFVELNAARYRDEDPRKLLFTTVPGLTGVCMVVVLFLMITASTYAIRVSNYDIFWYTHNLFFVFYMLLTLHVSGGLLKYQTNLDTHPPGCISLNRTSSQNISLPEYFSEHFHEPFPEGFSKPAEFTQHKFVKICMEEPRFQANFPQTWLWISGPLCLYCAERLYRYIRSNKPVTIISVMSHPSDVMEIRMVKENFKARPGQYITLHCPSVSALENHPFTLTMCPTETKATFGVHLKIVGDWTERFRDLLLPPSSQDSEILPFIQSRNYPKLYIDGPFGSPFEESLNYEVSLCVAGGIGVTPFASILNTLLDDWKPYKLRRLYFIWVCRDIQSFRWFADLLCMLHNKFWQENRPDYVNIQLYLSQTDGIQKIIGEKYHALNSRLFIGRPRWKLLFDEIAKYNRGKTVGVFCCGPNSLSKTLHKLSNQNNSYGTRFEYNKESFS
The target in experiment [10] is NADPH oxidase 5 (Homo sapiens) (UniProt Q96PH1). The experiment in a line: compounds shifting NOX5 Amplex Red fluorescence – cell-based, HEK293-NOX5, NOX inhibitor project, primary screen (AID 1161). Particulars: HEK293-NOX5, ionomycin, 45 min, higher = more signal.
Sequence of NADPH oxidase 5 (Homo sapiens) (Q96PH1 whole entry, looked up): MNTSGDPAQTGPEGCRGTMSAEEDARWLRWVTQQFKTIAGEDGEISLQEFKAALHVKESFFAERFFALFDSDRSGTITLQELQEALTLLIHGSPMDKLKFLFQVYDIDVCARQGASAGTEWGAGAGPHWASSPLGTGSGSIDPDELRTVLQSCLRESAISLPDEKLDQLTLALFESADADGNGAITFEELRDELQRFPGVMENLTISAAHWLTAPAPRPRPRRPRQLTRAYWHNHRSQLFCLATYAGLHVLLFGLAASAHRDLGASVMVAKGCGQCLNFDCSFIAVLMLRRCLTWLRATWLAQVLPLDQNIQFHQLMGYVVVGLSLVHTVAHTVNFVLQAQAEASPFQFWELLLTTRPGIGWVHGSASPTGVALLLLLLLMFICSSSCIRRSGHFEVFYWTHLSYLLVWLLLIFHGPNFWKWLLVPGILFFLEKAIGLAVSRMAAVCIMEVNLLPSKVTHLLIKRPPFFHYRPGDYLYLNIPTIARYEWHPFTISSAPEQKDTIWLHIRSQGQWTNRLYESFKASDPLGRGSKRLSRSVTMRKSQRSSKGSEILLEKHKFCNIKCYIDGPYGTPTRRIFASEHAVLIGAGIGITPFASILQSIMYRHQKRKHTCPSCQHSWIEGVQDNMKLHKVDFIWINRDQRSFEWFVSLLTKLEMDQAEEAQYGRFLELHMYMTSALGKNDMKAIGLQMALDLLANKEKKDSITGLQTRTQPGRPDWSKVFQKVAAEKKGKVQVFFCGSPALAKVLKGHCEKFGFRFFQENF
Experiment [11] in a line: compound effects on lung adenocarcinoma cell viability – A549, calcein-AM fluorescence, 48 h, basal, profiling panel (AID 1162). Further: test concentration not given here. Particulars: higher = more signal.
Experiment [12] is described as follows: compound effects on differentiated 3T3-L1 adipocyte viability – cell-based, 3T3-L1 adipocytes, calcein-AM fluorescence, 48 h, basal, profiling panel (AID 1163). Further: test concentration not given here. Particulars: 3T3-L1 adipocytes viability, higher = more signal.
Experiment [13] is described as follows: compound effects on hepatocellular carcinoma cell viability – HepG2, calcein-AM fluorescence, 48 h, basal, profiling panel (AID 1164). Further: test concentration not given here. Particulars: higher = more signal.
Experiment [14] in a line: compound effects on multiple myeloma cell viability – MM1S, calcein-AM fluorescence, 48 h, basal, profiling panel (AID 1165).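 Further: viability of MM1S multiple myeloma cells under basal unstimulated conditions; test concentration not given here.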 To be noted: higher = more signal.
Experiment [15] can be described thus: calcein-AM signal in unstimulated myeloma cells – cell-based, calcein-AM fluorescence, 48 h, PK04 Diversity Set, profiling panel (AID 1166).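 Further: cells grown under basal conditions without added stimulus; test concentration not given here.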 To be noted: RPMI8226 myeloma viability, higher = more signal.
Experiment [16] in a line: JC-1 mitochondrial signal, unstimulated HepG2 cells – cell-based, JC-1 fluorescence, 24 h, 100 nL compound, profiling panel (AID 1167). Further: test concentration not given here. Particulars: HepG2 mitochondrial potential, higher = more signal.
The nature of experiment [17]: JC-1 mitochondrial signal, unstimulated adipocytes – cell-based, JC-1 fluorescence, 3T3-L1 adipocytes, 24 h, 100 nL compound, profiling panel (AID 1168). Further: test concentration not given here. To be noted: JC-1 mitochondrial fluorescence, higher = more signal, called active from +8 up or from −8 down.
Experiment [18] can be described thus: JC-1 mitochondrial signal, unstimulated myeloma cells – cell-based, JC-1 fluorescence, RPMI8226, 24 h, 100 nL compound, profiling panel (AID 1169). Further: test concentration not given here. Particulars: JC-1 mitochondrial potential fluorescence, higher = more signal.
Experiment [19] in a line: JC-1 mitochondrial signal, unstimulated MM1S myeloma – cell-based, JC-1 fluorescence, 24 h, 100 nL compound, profiling panel (AID 1170). Further: test concentration not given here. Particulars: MM1S mitochondrial potential, higher = more signal.
Experiment [20] can be described thus: resazurin metabolic signal in A549 cells – cell-based, resazurin fluorescence, 24 h, PK04 Diversity Set, profiling panel (AID 1171). Further: test concentration not given here. To be noted: A549 viability, higher = more signal, called active from +8 up or from −8 down.

SMILES strings stand for the structures. Calls of active or inactive are those of the source.

Consider `COC(=O)[C@H](Cc1ccccc1)N[C@@H](/C=C/C1CC1)[C@H](O)Cc1ccccc1`, for which the z-score in [1] was 0.0327 (inactive); in experiment [3], 0.738 (inactive); in experiment [4], 0.229 (inactive); in experiment [5], -0.592 (inactive); in experiment [6], 0.428 (inactive); in [7], -0.162. Further, the z-score in experiment [8] is 0.42 (inactive); in experiment [9] it was -0.135 (inactive); in experiment [10], -1.41; in [11] it was 0.168; in [12], -0.0648; in [13] it was -0.438. For the same molecule, the z-score in [14] is -0.608; in experiment [15], -0.507; in experiment [16], -0.908; in [17], -0.124 (inactive); in [18] it was -1.17; in [19] it was -0.594. Further, the z-score in experiment [20] was 0.778 (inactive). Further, the composite z-score in [2] is -0.239.

In the case of `COCCOC(=O)N1C(=O)[C@@]2(c3cc(C#CCC(C(=O)OC)C(=O)OC)ccc31)[C@H](C(=O)N1CCN(c3ncccn3)CC1)[C@H]1C(=O)O[C@H](c3ccccc3)[C@H](c3ccccc3)N1[C@@H]2c1ccccc1OCCO`, the z-score was -0.646 (inactive) in experiment [1]; 3.14 (inactive) in experiment [3]; 1.55 (inactive) in experiment [4]; 0.391 (inactive) in experiment [5]; 0.533 (inactive) in experiment [6]; 0.0555 in experiment [7]. The z-score in experiment [8] is 1.45 (inactive); in experiment [9] it was 0.851 (inactive); in [10] it was 1.3; in experiment [11], 0.0182; in experiment [12], 0.462; in experiment [13], -0.481. Further, the z-score in experiment [14] is -0.748; in experiment [15], 0.297; in experiment [16] it was 1.37; in experiment [17], 1.39 (inactive); in experiment [18], -0.182; in experiment [19], -1.2. The z-score in experiment [20] is -0.174 (inactive). For the same molecule, the composite z-score in [2] came out at 0.312.

As for `CC(C)C(=C=CC[C@@H](O)c1ccc(OCCO)cc1)C[C@@H](O)COCc1ccccc1`, the z-score in experiment [1] was 1.45 (inactive); in experiment [3], 8.51 (active); in [4], -0.15 (inactive); in experiment [5], 0.776 (inactive); in experiment [6], -0.46 (inactive); in experiment [7], 4.27. Besides, the z-score is -2.13 (inactive) in experiment [8]; -0.915 (inactive) in experiment [9]; -2.41 in experiment [10]; 2.2 in experiment [11]; 1.46 in experiment [12]; 1.2 in experiment [13]. In addition, the z-score was -0.619 in experiment [14]; 0.471 in experiment [15]; 1.52 in [16]; 0.404 (inactive) in experiment [17]; -0.147 in experiment [18]; -1.11 in experiment [19]. Moreover, in experiment [20], the z-score was 0.343 (inactive). The composite z-score in experiment [2] stood at 0.0341.

For the molecule `O=C1N(Cc2ccccc2)c2ccccc2[C@@H]2OC(c3ccc(OCCCO)cc3)=N[C@]12CCS(=O)(=O)c1ccccc1`, the z-score in experiment [1] was -0.355 (inactive); in experiment [3], 24.7 (active); in experiment [4] it was 13.3 (active); in experiment [5] it was 1.79 (inactive); in experiment [6] it was 1.57 (inactive); in [7] it was 0.0582. Moreover, the z-score was 0.22 (inactive) in experiment [8]; 1.32 (inactive) in [9]; 1.96 in experiment [10]; -0.221 in experiment [11]; 0.0205 in experiment [12]; 0.455 in experiment [13]. Moreover, the z-score in experiment [14] is -0.527; in experiment [15], 0.144; in [16], -1.33; in [17], 1.86 (inactive); in experiment [18] it was -0.669; in [19] it was -0.605. Besides, in experiment [20], the z-score is 0.404 (inactive). Also, the composite z-score in experiment [2] amounted to 0.387.
